Measurements: publication PMC4336329 (PLoS ONE, 2015)
Hit rate of the full screen: of about 310,000 compounds, about 14,000 (4.5%) showed an effect of 50% or more. The effect is printed as a negative number. This is one part of a sample in which strong results are shown more often than they occur.

Target: human ether-à-go-go-related gene (hERG) potassium channel (human, UniProt Q12809)
Assay: primary screen, population patch clamp on CHO cells stably expressing hERG; higher = less effect of the substance
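Further: peak tail current of the secondary pulse compared with the same well before compound.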

Sequence of human ether-à-go-go-related gene (hERG) potassium channel (Q12809 whole entry, looked up): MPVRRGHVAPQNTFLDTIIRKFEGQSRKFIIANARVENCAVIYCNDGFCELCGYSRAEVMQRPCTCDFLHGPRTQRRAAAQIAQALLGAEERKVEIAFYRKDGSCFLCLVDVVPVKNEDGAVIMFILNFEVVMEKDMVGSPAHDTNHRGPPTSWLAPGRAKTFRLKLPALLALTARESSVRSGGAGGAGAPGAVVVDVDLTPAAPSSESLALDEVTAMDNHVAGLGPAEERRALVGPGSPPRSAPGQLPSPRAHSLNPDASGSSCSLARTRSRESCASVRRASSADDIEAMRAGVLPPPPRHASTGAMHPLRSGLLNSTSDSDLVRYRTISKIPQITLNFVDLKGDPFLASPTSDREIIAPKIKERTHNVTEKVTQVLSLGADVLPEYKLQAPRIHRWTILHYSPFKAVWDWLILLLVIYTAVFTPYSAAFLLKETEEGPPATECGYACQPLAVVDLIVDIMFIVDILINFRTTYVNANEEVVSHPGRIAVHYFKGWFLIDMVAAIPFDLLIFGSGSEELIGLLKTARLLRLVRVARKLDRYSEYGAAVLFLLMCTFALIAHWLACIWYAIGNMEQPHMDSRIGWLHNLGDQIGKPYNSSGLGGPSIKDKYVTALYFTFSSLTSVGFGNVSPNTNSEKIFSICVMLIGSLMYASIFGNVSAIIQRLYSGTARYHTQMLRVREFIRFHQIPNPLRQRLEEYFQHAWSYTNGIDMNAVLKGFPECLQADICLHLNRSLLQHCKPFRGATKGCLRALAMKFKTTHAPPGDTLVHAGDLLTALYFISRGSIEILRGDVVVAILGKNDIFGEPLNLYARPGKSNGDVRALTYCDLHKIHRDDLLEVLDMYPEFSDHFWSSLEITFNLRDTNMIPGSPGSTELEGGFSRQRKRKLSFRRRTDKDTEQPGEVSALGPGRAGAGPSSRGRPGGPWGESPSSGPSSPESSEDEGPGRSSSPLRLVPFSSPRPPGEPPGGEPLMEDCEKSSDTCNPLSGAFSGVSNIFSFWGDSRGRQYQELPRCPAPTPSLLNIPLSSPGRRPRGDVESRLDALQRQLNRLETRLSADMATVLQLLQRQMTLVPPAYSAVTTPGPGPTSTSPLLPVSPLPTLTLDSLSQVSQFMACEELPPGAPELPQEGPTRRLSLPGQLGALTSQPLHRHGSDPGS

In order of falling “hERG current change (%, negative = inhibition) at 10uM” value:
1. Cc1ccc(N2C(=O)NC(=O)/C(=C\c3cccn3C(C)(C)C)C2=O)cc1  24.5%
2. Cc1cccnc1NC(=O)Cn1c(=O)oc2ccccc21  23%
3. Cc1nn(-c2ccccc2)c(C)c1C(=O)NCc1ccc(S(N)(=O)=O)cc1  20.1%
4. COc1ccc([N+](=O)[O-])cc1N(CC(O)CN1CCOCC1)S(=O)(=O)c1ccccc1 (centres unmarked)  20%
5. CCCc1c(C(=O)N/N=C/c2ccccc2OCc2ccc(F)cc2)nnn1-c1nonc1N  18.6%
6. CCN1CCN(C(C)C(=O)Nc2c(C)n(C)n(-c3ccccc3)c2=O)CC1.O=C(O)C(=O)O (centres unmarked)  18.6%
7. Cl.N=c1sccn1CC(=O)Nc1ccc(S(N)(=O)=O)cc1  18.2%
8. CC(C)c1nc2sc3c(c2c(=O)[nH]1)CC(C)(C)OC3  17.7%
9. O=C(NCCO)c1nc(C(=O)c2ccccc2)c2ccccc2n1  15.9%
10. O=C(O)CSc1nc(SCc2ccccc2Cl)nc2c1CCCC2  15.4%
11. COc1ccc(Nc2nc(N3CCCCC3)nc(N3CCCCC3)n2)c(OC)c1  15.2%
12. COC(=O)c1sccc1NC(=O)C1CCCCC1C(=O)O (centres unmarked)  14.7%
13. CNC(=O)OCCc1n(C)cc[n+]1C.[I-]  13.9%
14. COc1cc(-c2nc3ccc4ccccc4c3c3c2CCC3)ccc1O  13.8%
15. Cc1[nH]n(-c2ccccc2)c(=O)c1CCO  13.7%
16. Cc1ccc(C(c2sc3nc(C)nn3c2O)N2CC(C)OC(C)C2)cc1 (centres unmarked)  13.3%
17. CC1CCCN(Cc2cnc(Cl)s2)C1 (centres unmarked)  13%
18. Cl.N=c1sccn1CC(=O)Nc1cccc(S(N)(=O)=O)c1  12.5%
19. CC(=O)Nc1ccc(NC2=CC(=O)c3ccccc3C2=O)cc1  11.6%
20. Cc1ccc(NC(=O)Cn2nnc(-c3ccc4c(c3)OCO4)n2)cc1F  11%
21. Cn1c(=O)c2c(ncn2C)n(C)c1=O  10.1%
22. O=C(/C=C/c1ccccc1)NC(=O)c1ccccc1O  9.95%
23. O=c1oc(Nc2ccc(F)cc2)nc2ccccc12  6.68%
24. Cl.O[C@@H](c1cc(C(F)(F)F)nc2c(C(F)(F)F)cccc12)[C@H]1CCCCN1  6.31%
25. COc1cc(C(=O)NC2CC(C)(C)CC(C)(C)C2)ccc1OC1CCN(C(C)=O)CC1  6.2%
26. CCN(CC(=O)Nc1ccc(NC(C)=O)cc1)C(=O)CC1OC(=O)c2ccccc21 (centres unmarked)  5.6%
27. CCC(C)c1ccc(NC(=O)C2CC2)cc1 (centres unmarked)  5.22%
28. CC(C)(C)C(=O)Cn1c(=O)n(-c2ccc(F)cc2F)c(=O)c2sccc21  4.28%
29. Cc1nn(-c2ccccc2)c(C)c1C(=O)NCc1ccccc1F  3.78%
30. CN(C)c1cccc(C(=O)N2CCC(n3nccc3NC(=O)C3CCOC3)CC2)c1 (centres unmarked)  3.5%
31. Cl.N=c1sccn1CC(=O)Nc1cccc2ccccc12  2.9%
32. COc1cccc2cc(C(=O)NCCC3=CCCCC3)c(=O)oc12  2.79%
33. Nc1cc(N)nc(SCC(=O)Nc2ccccc2N2CCOCC2)n1  2.73%
34. Cl.N=c1sccn1CC(=O)Nc1cc(Cl)ccc1[N+](=O)[O-]  2.64%
35. O=C1C(C2=NC(C(=O)O)C3C(=O)N(c4ccc(Cl)cc4)C(=O)C23)=C(O)c2ccccc21 (centres unmarked)  2.54%
36. COc1ccc(C(=O)NC2CCCCCCC2)cc1OC  1.54%
37. CCOC(=O)C(C)Sc1nnc(Cc2cc(=O)[nH]c(=O)[nH]2)n1-c1cccc(OC)c1 (centres unmarked)  0.328%
38. COc1cc2occc2c2oc(=O)ccc12  0.24%
39. Cn1cnnc1Sc1ccc(C(=O)OCC(=O)NCC(F)(F)F)cc1[N+](=O)[O-]  0.021%
40. COc1cccc2c(=O)c(C(=O)O)c[nH]c12  -0.514%
41. COCCCNC(=O)C(=O)N/N=C/c1ccc(OCC(=O)Nc2cccc(Cl)c2C)c(OC)c1  -0.6%
42. COc1cc(/C=N/NC(=O)COc2ccccc2C)ccc1OC(=O)c1cccs1  -0.671%
43. COc1ccc(Nc2nc(-c3ccccc3)nc3ccccc23)c(OC)c1  -1.67%
44. O=C(CCc1nc2ccccc2c(=O)[nH]1)NNC(=O)COc1cccc(F)c1  -1.88%
45. Cl.N=c1sccn1CC(=O)Nc1ccccc1-c1ccccc1  -2.05%
46. Cc1ccc(S(=O)(=O)NCC(=O)OCc2cc(=O)oc3cc(C)ccc23)cc1  -3.27%
47. COc1ccc(C(=O)NCCc2ccc(C)cc2)cc1OC1CCN(C(C)=O)CC1  -4.05%
48. CN(C)S(=O)(=O)n1cnc([C@H]2c3c(ncn3Cc3ccccc3)C[C@H]3COC(=O)[C@@H]32)c1  -4.15%
49. CCNc1nc(NCC)nc(Oc2ccc(C(=O)OC)cc2)n1  -5.78%
50. COc1cc(C(=O)NC(=S)Nc2ccc(NC(=O)c3ccco3)cc2)cc(OC)c1OC  -6.61%
51. N/C(=N\OC(=O)CCC1CCCCC1)c1ccc([N+](=O)[O-])cc1  -8.1%
52. O=C(CSc1ccccc1)Nc1cc(Cl)ccc1Oc1ccccc1  -9.05%
53. COc1ccc([N+](=O)[O-])cc1N(CC(O)CN1CCCCC1)S(=O)(=O)c1ccccc1 (centres unmarked)  -11.2%
54. Cl.OC(c1cc(C(F)(F)F)nc2c(C(F)(F)F)cccc12)C1CCCCN1 (centres unmarked)  -12.4%
55. O=c1[nH]c(=O)n(C2CCCCC2)c(O)c1/C=N/N1CCCCC1c1cccnc1 (centres unmarked)  -13.6%
56. CC1(C)NC(=O)N(CC(O)CN(c2ccccc2)S(=O)(=O)c2ccc([N+](=O)[O-])cc2)C1=O (centres unmarked)  -13.7%
57. Cl.N=c1sccn1CC(=O)Nc1ccc2c(c1)CCC2  -14.1%
58. Cc1ccc(S(=O)(=O)NCC(=O)OCc2cc(=O)oc3c(C)c(C)ccc23)cc1C  -16.7%
59. CCOC(=O)N1CCC(NC(=O)CSCc2nc(-c3ccccc3Cl)oc2C)CC1  -19.5%
60. CCOC(=O)c1cnc2c(C)cc(Cl)cc2c1N1CCN(C)CC1.Cl  -19.6%
61. CCC(=O)N1CCc2cc(S(=O)(=O)N3CCN(C(=O)c4ccco4)CC3)ccc21  -21.8%
62. COc1ccc(Nc2nc(Nc3ccc(OC)cc3OC)nc(N3CCN(C)CC3)n2)c(OC)c1  -22.6%
63. O=C(CN(c1cccc([N+](=O)[O-])c1)S(=O)(=O)c1ccccc1)N1CCCCC1  -24.8%
64. Cc1ccc(N(CC(=O)N2CCCCCC2)S(=O)(=O)c2ccccc2)cc1  -25.3%
65. O=c1c(Cl)c(NCC2CCCO2)cnn1C12CC3CC(CC(C3)C1)C2 (centres unmarked)  -29.3%
66. CCOC(=O)c1cnc2c(C)c(Cl)ccc2c1N1CCN(CC)CC1.Cl  -29.5%
67. Cl.NC(=NC1CCCCC1)c1ccc(Cl)cc1  -39.2%
68. COc1ccc(Nc2nc(N3CCCC3)nc3ccccc23)c(OC)c1  -44.6%
69. Cc1ccc(Oc2ccc(NC(=O)Cn3ccsc3=N)cc2)cc1.Cl  -45.1%
70. COc1ccc(F)cc1CN1CCN(CC(=O)N2CCc3ccccc32)CC1  -48.1%
71. OC(c1cc(-c2ccc(Cl)cc2)nc2ccccc12)C1CCCCN1 (centres unmarked)  -52.6%
72. Cc1nn(-c2ccccc2)c(C)c1C(=O)NCc1ccc(F)cc1  -53.2%
73. CCOC(=O)c1cnc2c(Cl)c(Cl)ccc2c1N1CCN(C)CC1.Cl  -55.5%
74. Cl.NC(=NC1CCCCC1)c1ccc([N+](=O)[O-])cc1  -57.2%
75. COc1ccc2c(COC(=O)CNS(=O)(=O)c3ccc(C)c(C)c3)cc(=O)oc2c1  -57.7%
76. O=C(CN(c1ccc([N+](=O)[O-])cc1)S(=O)(=O)c1ccccc1)N1CCCCC1  -61.9%
77. Cl.N=c1sccn1CC(=O)Nc1ccc(SC(F)F)cc1  -62.1%
78. COc1ccc(Nc2nc(N3CCCCC3)nc3ccccc23)c(OC)c1  -62.9%
79. Cl.N=c1sccn1CC(=O)NC(c1ccccc1)c1ccccc1  -63.3%
80. Cl.N=c1sccn1CC(=O)Nc1cccc(Oc2ccccc2)c1  -65.5%
81. COc1ccc(C(=O)NC2CC2)cc1OC1CCN(Cc2cc(C)cc(C)c2)CC1  -70.2%
82. COc1cc(CN2CCC(Oc3cc(C(=O)NC4CC4)ccc3OC)CC2)cc(OC)c1  -72.8%
83. O=[N+]([O-])c1ccc(N(CC(O)CN2CCCCC2)S(=O)(=O)c2ccccc2)cc1 (centres unmarked)  -74%
84. Cl.N=c1sccn1CC(=O)Nc1cc(Cl)ccc1Oc1ccccc1  -75.2%
85. COc1ccc(Nc2nc(N3CCN(C)CC3)nc3ccccc23)c(OC)c1  -75.4%
86. O=[N+]([O-])c1ccc(S(=O)(=O)N(CC(O)CN2CCCCC2)c2ccccc2)cc1 (centres unmarked)  -80.9%
